Laboratory results from PMC5540273 (PLoS ONE, 2017).

Columns and labels:
Settings in all cases: concentration: 1 μM, replicates: in singlicate; n = 1
PDPK1 = system: PDPK1
PFTAIRE2 = system: PFTAIRE2
PFTK1 = system: T1, PFTK1
T1 construct: gene CDK14

PHKG1 = system: PHKG1
PHKG2 = system: PHKG2
PIK3C2B = system: PIK3C2B
PIK3C2G = system: PIK3C2G
PIK3CA = system: PIK3CA
PIK3CB = system: PIK3CB
PIK3CD = system: PIK3CD
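Further: KINOMEscan kinase panel screen.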

| SMILES | %Inh (PDPK1) [%] | %Inh (PFTAIRE2) [%] | %Inh (PFTK1) [%] | %Inh (PHKG1) [%] | %Inh (PHKG2) [%] | %Inh (PIK3C2B) [%] | %Inh (PIK3C2G) [%] | %Inh (PIK3CA) [%] | %Inh (PIK3CB) [%] | %Inh (PIK3CD) [%] |
| --- | --- | --- | --- | --- | --- | --- | --- | --- | --- | --- |
| Cn1c(=O)c(F)c(Nc2ccc(I)cc2F)c2c(=O)n(OC[C@H](O)CO)cnc21 | 21 | 2 | 0 | 23 | 0 | 0 | 0 | 0 | 0 | 0 |
| Cc1c(Cn2c(C)nn3c(=O)cc(N4CCO[C@H](C)C4)nc23)cccc1C(F)(F)F [GSK2373690] | 0 | 10 | 11 | 3 | 0 | 0 | 0 | 0 | 96.7 | 65 |
| COc1cccc(-n2cnc3c(N)ncnc32)c1 [SKF-97416] | 0 | 0 | 0 | 34 | 0 | 0 | 34 | 21 | 32 | 54 |
| COc1cc(OC)cc(-c2cc3cnc(N)nc3nc2NC(=O)NC(C)(C)C)c1 | 0 | 0 | 0 | 13 | 0 | 65 | 74 | 0 | 32 | 0 |
| O=c1cc(N2CCOCC2)nc2n(Cc3ccc(F)c(Cl)c3)ccn12 [GSK2297099] | 0 | 62 | 14 | 0 | 0 | 31 | 0 | 11 | 96.2 | 75 |
| Cc1nn2c(=O)cc(N3CCOCC3)nc2n1Cc1cccc(Cl)c1Cl [GSK2342769] | 0 | 0 | 91.7 | 7 | 0 | 89 | 56 | 5 | 89 | 99.6 |
| Cc1cccc(-c2nc(Nc3ccc4c(cnn4C)c3)c3ccccc3n2)n1 [GW876731] | 37 | 10 | 22 | 0 | 0 | 0 | 44 | 0 | 3 | 61 |
| O=C(Nc1n[nH]c2cc(-c3ccccc3F)ccc12)C1CC1 [SB-733371] | 0 | 12 | 0 | 0 | 0 | 2 | 3 | 0 | 18 | 0 |
| Nc1n[nH]c2ncc(-c3ccccc3)cc12 [SB-517081] | 0 | 7 | 10 | 0 | 0 | 3 | 0 | 0 | 0 | 0 |
| Nc1nccc2scc(-c3ccc4c(c3)CCN4C(=O)Cc3ccccc3)c12 [GSK2576924] | 19 | 25 | 23 | 0 | 12 | 5 | 0 | 0 | 0 | 4 |
| COc1cc2nccc(Nc3ccc(OCc4ccc(NC(C)=O)cc4)cc3)c2cc1OC.Cl [GW440135] | 22 | 77 | 0 | 0 | 5 | 17 | 0 | 7 | 0 | 0 |
| Fc1cccc(CSc2nnc(-c3ccc4c(c3)CCO4)o2)c1 | 0 | 10 | 0 | 1 | 0 | 1 | 17 | 10 | 14 | 0 |
| CN1C(=O)C(Nc2cc(Cl)c(O)c(Cl)c2)=C(c2ccc(Cl)cc2)C1=O [SB-404321] | 0 | 0 | 0 | 0 | 0 | 0 | 0 | 0 | 0 | 0 |
| Cl.c1ccc(Cn2cnc3cc(Nc4ncnc5ccccc45)ccc32)cc1 [GW272142] | 0 | 16 | 23 | 0 | 1 | 3 | 0 | 1 | 71 | 0 |
| Nc1n[nH]c2nnc(-c3ccccc3)c(-c3ccccc3)c12 [GW554060] | 3 | 8 | 19 | 5 | 0 | 0 | 0 | 0 | 47 | 8 |
| COc1cc(Nc2ccnc3ccc(C(F)(F)F)cc23)cc(OC)c1OC [GW577382] | 32 | 8 | 0 | 3 | 0 | 0 | 0 | 0 | 0 | 0 |
| CCC(=O)c1c(-c2ccccc2)c2cc(Cl)ccc2c(=O)n1Cc1cc(S(C)(=O)=O)n(CC(N)=O)n1 | 31 | 0 | 11 | 0 | 0 | 0 | 0 | 0 | 0 | 0 |
